From the supplement of paper PMC6555819

What was measured:
Assay in all cases: PBM binding z-score (relative to random genomic background probes); higher = stronger binding; sequences stand for … in GC…GCGATTGACAGCGTAGAATGAAGG
[1] = system: FXR:RXRa (NR concentration 270 nM, RXRa partner concentration 90 nM)
How it was run: (§1)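 Binding buffer was PBS pH 7.4 with 2% milk, 0.02% Triton X-100, 1 mM DTT, 0.2 mg/mL BSA and 0.4 mg/ml salmon testes DNA. In it, ligand-free nuclear receptor dimers were incubated 1 h on custom Agilent 4×180K protein-binding microarrays carrying double-stranded probes. Antibodies against each partner (one per run) detected binding, and z-scores were calculated against random background probes after regression normalization of scanned fluorescence.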

[2] = system: LXRa:RXRa (NR concentration 270 nM, RXRa partner concentration 90 nM)
How it was run: as §1

[3] = system: LXRa homodimer (NR concentration 270 nM)
How it was run: as §1

[4] = system: LXRb:RXRa (NR concentration 270 nM, RXRa partner concentration 90 nM)
How it was run: as §1

[5] = system: LXRb homodimer (NR concentration 270 nM)
How it was run: as §1

[6] = system: PPARa:RXRa (NR concentration 270 nM, RXRa partner concentration 90 nM)
How it was run: as §1

[7] = system: PPARg:RXRa (NR concentration 180 nM, RXRa partner concentration 90 nM)
How it was run: as §1

[8] = system: PPARg:RXRa 270nM:90nM, anti-RXR (NR concentration 270 nM, RXRa partner concentration 90 nM)
How it was run: as §1

[9] = system: PPARg:RXRa 30nM:10nM, anti-RXR (NR concentration 30 nM, RXRa partner concentration 10 nM)
How it was run: as §1

[10] = system: PPARg:RXRa 90nM:30nM, anti-RXR (NR concentration 90 nM, RXRa partner concentration 30 nM)
How it was run: as §1

Sequence	PBM binding z-score [1]	PBM binding z-score [2]	PBM binding z-score [3]	PBM binding z-score [4]	PBM binding z-score [5]	PBM binding z-score [6]	PBM binding z-score [7]	PBM binding z-score [8]	PBM binding z-score [9]	PBM binding z-score [10]
CCTACTGGGCCAAAAAGGTCGTTGATGCCGATAA	0.402	0.901	0.0143	1.24	-0.786	2.45	1.08	1.81	0.344	1.24
GGAACGAGGGCAAAGTTAATAGCATCTGTCGACG	1.04	0.812	-0.00751	0.878	-0.23	3.62	5.8	6.25	4.67	6.67
TAGCCTAGGTCATTCAGGGGCGAGTATAGAAAGC	5.04	5.21	0.875	3.77	1.13	3.69	2.21	2.4	0.501	1.61
TAAATGAGGTTATAAGATCAGGGAACGTTGCAAA	1.94	2.28	0.212	1.55	0.646	2.85	2.1	2.73	2.19	2.51
CAAACTAGGTCAAGAAGTCAAAGTCCGCTTCCCG	3.65	2.9	0.599	1.94	0.337	4.89	7.74	6.67	4.66	6.22
CCTTGCGGGTCACGAGGTTATAGCACGACGAGCG	6.38	4.25	0.382	3.71	-0.139	5.87	7.48	6.95	4.06	5.86
AGCTCTAGGTAACCAAGTTCAGTGAATGCCGAAC	-0.0702	0.208	0.46	0.265	-0.228	0.481	0.22	0.513	-0.0768	-0.252
CCTAGCAGGCCAATCTGGGTCAGTCAAGGCTTGA	0.816	0.419	-0.663	0.0551	-1.41	1.97	0.228	0.88	-0.729	0.114
ACAGACAGGTGGGTGAAGGTAACTCAGCTGGACG	0.0751	-0.222	-0.335	-0.235	-0.295	0.238	0.861	0.585	-0.13	0.177
TCATATAGGTAATACAGATGAAAGTCGGCATCTA	0.463	0.531	0.032	0.521	0.268	1.08	1.47	1.93	4.02	2.97
GCTCGGAGGACAAGGTCGGAGCTTTGTCCGTAGA	-0.163	-0.153	-0.91	-0.475	-1.14	0.143	-1.09	-0.163	-1.12	-0.578
CAAACTAGGTCAAGGTCAAAATCGGTTTGTGCCA	6.5	5.02	3.14	4.66	1.58	6.16	9.66	7.73	6.38	7.81
CCAGACAGGTGAAAGGTAACTCAATCTGGTACGC	0.545	0.735	-0.0709	1.09	-0.161	3.43	5.5	6.13	3.94	5.99
CCGAGTAGGTTATGCGGCATTCAGGCAACGGTGA	-0.091	0.00702	-0.177	-0.0522	-0.569	0.802	0.774	1.06	-0.439	0.685
CCTGCTAGGTCATGTTCAGCTAATCTACAGTATG	3.33	2.25	0.437	1.65	0.467	2.69	1.36	1.91	0.403	1.16
CGAACGAGGGCATAAGTTGATAGCAAATGCCGAT	0.0955	-0.0152	-0.319	0.143	-0.74	1.49	1.93	2.59	0.799	2.34
CCTACTGGGCCAAAAAGGTCATTCATGCCGATAA	3.81	4.85	4.27	4.54	0.914	4.85	3.37	4.13	1.87	3.58
TCTTGTAGATCAGTAGGTTAAGAAAGCTGGCCAA	0.172	0.646	0.128	0.552	0.098	1.12	0.0222	1.98	2.94	2.31
ACTATTAGTTTAGACGAGGGCAACCGATAGGTTG	0.453	0.483	0.356	0.275	0.368	0.386	0.651	0.246	-0.0368	-0.045
ACTTGCGGGTCAACGAGGTTATAGCACGCGTATA	6.24	4.45	0.548	4.2	0.327	5.46	5.47	5.43	2.04	4.42
TCTTGTAGATCAACAGGAGGTTTAGAAAGATCGA	-0.117	-0.19	-0.342	0.0269	-0.559	0.152	-0.195	0.953	2.59	1.93
TAGCCTAGGTCATTGGGACAGTATAGTACGCATC	4.69	3.35	0.922	2.45	0.648	3.84	3.81	3.69	1.27	2.57
TCATCTAGGTAAAAGGTGAAAGTCGGTGTGGTAA	1.68	1.89	0.186	1.97	0.11	5.64	10	9.2	8.75	10.8
